Giardia FBPA inh: inhibitors of Giardia lamblia fructose-1,6-bisphosphate aldolase; purified Giardia FBPA; AID 2451; Potency, µM (highest dose often 59.6 µM), for inactives: at the highest dose activity, negative = inhibition, most hits filed as inhibitors; hit rate 0.71% among 290,000; also: potency is read from the fitted curve at half-maximal effect; % is scaled to controls: 0 for no effect and ±100 for the full control effect; nearly all actives have a fitted effect of over 55% in size
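Giardia FBPA (40 nM reagent) was preincubated 10 min at RT with compound (up to 57.5 uM final), then substrate plus GAPDH/TPI/NAD/arsenate coupling system with diaphorase/resazurin was added; resorufin fluorescence (525/598 nm) was read after 20 min.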
LmPK inhibitor: LmPK (Leishmania mexicana) enzyme inhibition; Q27686; purified LmPK, Kinase-Glo ATP luminescence, 1 h; Potency, µM (doses to about 57.5 µM), inactives show at the top dose activity change, negative = inhibition, most hits filed as inhibitors; hit rate 0.37% among 290,000; AID 1721; also: potency is read from the fitted curve at half-maximal effect; % is scaled to controls: 0 for no effect and ±100 for the full control effect
Target sequence (Q27686 whole entry, looked up): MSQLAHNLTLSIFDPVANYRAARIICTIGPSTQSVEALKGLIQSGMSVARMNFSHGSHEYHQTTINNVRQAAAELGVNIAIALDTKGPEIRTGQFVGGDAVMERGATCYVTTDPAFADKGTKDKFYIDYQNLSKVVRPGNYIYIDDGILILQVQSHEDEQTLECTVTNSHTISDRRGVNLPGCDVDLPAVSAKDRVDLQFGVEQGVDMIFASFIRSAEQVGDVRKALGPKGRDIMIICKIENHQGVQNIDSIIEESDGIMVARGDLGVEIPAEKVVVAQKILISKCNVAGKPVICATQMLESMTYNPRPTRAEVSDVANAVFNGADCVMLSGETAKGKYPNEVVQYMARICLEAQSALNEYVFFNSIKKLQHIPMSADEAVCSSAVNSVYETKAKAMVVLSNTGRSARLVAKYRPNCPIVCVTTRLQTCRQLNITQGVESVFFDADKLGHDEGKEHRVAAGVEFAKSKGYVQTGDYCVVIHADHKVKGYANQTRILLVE
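Purified LmPK (0.1 nM) with 0.5 mM PEP and 0.1 mM ADP in imidazole buffer pH 7.2 with MgCl2/KCl, 1 h at room temperature. ATP formed was read by luciferase luminescence and normalized to no-enzyme and uninhibited controls.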
NS1 inh: inhibitors of influenza NS1 protein function; Potency, µM (titrated, usually from 46.1 µM), without a hit: at the top dose activity, positive = more growth; hit rate 0.4% among 270,000; calls by dose curve; also: potency is read from the fitted curve at half-maximal effect; actives are rising curves; nearly all actives have a fitted effect of over 50% in size
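Growth recovery, yeast-based: influenza A NS1 expressed in S. cerevisiae causes slow growth, and suppressors are detected by OD600. The parent strain without NS1 is used as positive control.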
Shiga toxin inh: inhibitors of Shiga toxin in Vero cells | inhibition, % at 38.7 µM | hit rate 9.2% among 290,000 | AID 2315 | Vero cells, Shiga toxin protein synthesis inhibition reporter; in the data active = inhibition mostly above about 28%, no sharp cut-off; inactive = mostly below about 43%; also: 0% is about no effect
Cycloheximide cs: counter-screen for Shiga toxin inhibitors: cycloheximide protein synthesis inhibition; AID 2314; max response, %; hit rate 12% among 300,000; cell reporter, cycloheximide protein synthesis inhibition counterscreen; in the data active = max response mostly above about 13%, no sharp cut-off; inactive = mostly below about 14%; also: read at 38.3 µM for the half of the compounds with a filed dose; 0% is about no effect
* = called active by the depositor; ? = inconclusive; nt = no result shown; [ ] = remark or other dose. Only some compounds are listed: those with a hit (about 14% of all), similar ones and a draw of the others. Unless noted, calls follow the shape of the dose curve; as a rule, active = well fitted curve in the direction sought with a large enough effect; inconclusive = small, poorly fitted or top-dose-only effect, or another doubt; inactive = no such curve, though single readings can be large; an effect the other way counts as inactive or inconclusive.

SMILES | Giardia FBPA inh | LmPK inhibitor | NS1 inh | Shiga toxin inh | Cycloheximide cs
CCN(CC)S(=O)(=O)c1ccc(NC(=O)CCNC(=O)c2ccccc2)cc1 | 7% | 0% | -6% | 8 | -6
O=C(CN1Cc2ccccc2C1=O)Nc1ccc2c(c1)OCCO2 | 9% | 0% | 2% | 85* | 83*
O=C(NNc1nc2ccccc2s1)Nc1ccccc1 | -3% | 1% | 9% | 29* | 37*
Cc1cccc(C)c1NC(=O)Nc1ccc2c(c1)OCO2 | 3% | 1%[11.5 µM] | nt | 38 | 27
COc1ccc([N+](=O)[O-])cc1/C=N/NC(=O)c1nonc1N | 0% | 3% | 6% | -16 | 3
COc1ccc2nc(NC(=O)Cn3cnc4c(=O)n(C)c(=O)n(C)c43)sc2c1 | 10% | 1% | -4% | 13 | -3
COc1cc(/C=N/Nc2nc3ccccc3o2)cc(OC)c1O | -23% | 4% | -79% | 42 | 25
CC1Oc2ccccc2C=C1/C=N/NC(=O)c1ccccc1 (stereo not drawn) | -3% | -1% | -14% | 25 | 18
COc1ccc(-n2cc(-c3ccccc3)nc2SC)cc1 | -3% | 0% | -9% | 65* | 47*
CCc1ccc(OCC(=O)NC2CCCCC2)c(Br)c1 | nt | -10% | 3% | -17 | -1
Cc1nc2ccc3nc(NC(=O)C4COc5ccccc5O4)sc3c2s1 (stereo not drawn) | 6% | 5% | -28% | 18 | 3
C/C(CCN1CCCc2nc(C)c(C)cc21)=N\O[C@@H](C)c1cn([C@@H]2COC[C@@H]2O)nn1 | 1%[12.9 µM] | nt | nt | nt | nt
CC(C)[C@H](NC(=O)N1CC(=O)Nc2ccccc21)C(=O)N1CCC(C(=O)O)CC1 | nt | -4% | 0% | 13 | 5
Clc1ccc(CSc2ncn[nH]2)cc1 | -10% | -10% | -14% | 45 | 14
O=C(Cn1cnc2ccccc2c1=O)Nc1nc2ccccc2s1 | 1% | 1% | 5% | 15 | -2
COc1ccc(/C=C/C(=O)N2CCNC(=O)C2)c(OC)c1 | 0% | -1% | 6% | 27 | 14*
O=C(Oc1ccc2c(c1)OCO2)c1ccc(F)cc1Cl | -4% | -22% | -42% | 137* | 72*
CN(C)c1ccc(/C=C2\CCCc3c2nc2ccccc2c3C(=O)O)cc1 | nt | -6% | -4% | 118* | 45*
CC(C)(C)C(=O)Nc1sc(-c2ccccc2)cc1C(=O)O | 7% | -2% | -43% | 112* | 41*
COc1ccc(S(=O)(=O)N2CCC(C(=O)NCc3ccncc3)CC2)cc1OC | 4% | -1% | -17% | 2 | -6
CN(CCc1ccccn1)C(=O)Nc1ccc(F)cc1 | 0% | -2% | -12% | 3 | -5
COc1ccc(-n2nc3cc(C)c(NC(C)=O)cc3n2)cc1 | 8% | -2% | 0% | 140* | 32*
CNC(=O)c1nc(C)n(-c2cc(Cl)ccc2Cl)n1 | 2% | -4% | 10% | 42 | 29*
Cc1ccc(NS(=O)(=O)c2cccc(C(=O)N/N=C/c3ccc4c(c3)OCCO4)c2)c(C)c1 | -1% | 2% | 37% | 30 | 14*
CCN(CC)S(=O)(=O)c1cccc(NC2=NCCCCC2)c1 | 0% | -6% | 0% | 1 | -2
SMILES | Giardia FBPA inh | LmPK inhibitor | NS1 inh | Shiga toxin inh | Cycloheximide cs
O=C(O)c1cc(O)ccc1NC(=O)C(c1ccccc1)c1ccccc1 | 19% | 8% | 20% | 8 | 1
CC(=O)Nc1ccn(C2OC(C(COC(C)=O)NC(=O)C3CCCN3C(=O)OC(C)(C)C)C(OC(C)=O)C2OC(C)=O)c(=O)n1 (stereo not drawn) | 5% | nt | nt | -6 | -5
CC(C)CNC(=O)COC(=O)c1ccc(F)cc1Cl | 0% | -2% | nt | 52* | 28*
O=C(Nc1ccccc1)/C(=C\c1ccc(F)cc1)NC(=O)c1ccco1 | -5% | -1% | 7% | -11 | 3
N#Cc1ccsc1NC(=O)c1cccc(-n2cnnn2)c1 | -18% | 1% | 2% | 26 | 10*
CCCCC(=O)N1CCN(c2nc3ccc(OCC)cc3s2)CC1 | nt | -11% | -9% | -2 | 13
CCCNC(=O)CN1C(=O)NC(c2ccccc2)(c2ccccc2)C1=O | 6% | 2% | 1% | -10 | -5
O=C(c1cc2c(s1)-c1ccccc1OC2)N1CCC2(CC1)OCCO2 | -3% | -24% | -5% | 39* | 40*
O=C(NCc1ccc(Cl)cc1)c1n[nH]c([N+](=O)[O-])c1Cl | -8% | 1% | -10% | 61* | 45*
Cc1ccc(N(C(=O)CNC(=O)c2ccco2)C(C(=O)NCC2CCCO2)c2ccccc2)c(C)c1 (stereo not drawn) | 9% | 0% | -9% | -1 | -9
O=C(CC(Nc1ccc(Cl)cc1Cl)C(=O)O)c1ccccc1 (stereo not drawn) | 3% | 9% | -2% | 155* | 65*
COC(=O)[C@H](CCSC)NC(=O)c1ccc(NC[C@@H](N)CS)cc1-c1ccccc1 | -14% | nt | nt | 6 | -8
NC(=O)C(=O)NN=C1CCC(c2ccccc2)CC1 (stereo not drawn) | 4% | -3% | 4% | 15 | 9
c1ccc2c(Oc3ccc4c(c3)OCO4)nncc2c1 | 3% | -26% | -53% | 76* | 29*
CCOC(=O)N1CCC(NC(=O)CS(=O)Cc2nc(-c3ccc(C)cc3)oc2C)CC1 (stereo not drawn) | nt | 2% | 18% | 9 | 1
CC(C)(C)[C@@H]1C=C(C(=O)Nc2ccccc2)O[C@H](OCc2ccc(CO)cc2)C1 | -10% | 3% | -12% | 50 | 26*
CCC(=O)NC1=C(Nc2ccc(N)cc2)C(=O)c2ccccc2C1=O | ? | -19% | 7% | 96* | 27*
O=C(c1cccc(F)c1)N1CCC2(CCN(Cc3ccncc3)CC2)CC1 | 4% | nt | nt | nt | nt
O=C(Nc1ccc(Cl)cc1)Nc1cccnc1 | 0% | -18% | -49% | 55* | 37*
Cc1cc(NC(=O)COc2c(C)cccc2C)no1 | -2% | 2% | -8% | -2 | 1
O=C(CSc1ccc2nnc(CCNC(=O)c3ccc(F)cc3)n2n1)NCC1CCCO1 (stereo not drawn) | nt | -9% | 18% | 0 | -2
CCOC(=O)N1CCC(=NNc2nc3ccccc3s2)CC1 | -6% | 3% | -1% | 77* | 71*
O=C(CCc1ccccc1)NCCC1=CCCCC1 | 5% | 0% | 11% | 99* | 40*
CCOC(=O)C1CCN(C(=O)Cn2c(=O)c3cccn3c3cccnc32)CC1 | -4% | 7% | ? | -14 | -4
Nc1c(C(=O)Nc2ccc(Cl)cc2)sc2nc(N3CCOCC3)c3c(c12)CCCC3 | nt | -5% | 17% | 27 | -8
SMILES | Giardia FBPA inh | LmPK inhibitor | NS1 inh | Shiga toxin inh | Cycloheximide cs
COc1ccc(CNC(=O)COC(=O)c2cccs2)cc1 | 4% | 3% | -21% | 47* | 27*
O=C(Nc1cccc(F)c1)N1CCC2(CC1)CCN(C(=O)c1csnn1)CC2 | 1% | nt | nt | nt | nt
Cc1ccc(SCC(=O)c2c(C)[nH]c3ccccc23)cc1 | 0% | 1% | -4% | 35 | 13*
O=C(CSc1nnc(-c2ccccc2Cl)o1)N1CCCC1 | -4% | 2% | 14% | 73* | 51*
COc1cccc([C@@H]2Oc3ccc(OC)cc3C(=O)[C@H]2OC(=O)NCc2ccc3c(c2)OCO3)c1 | -1% | 3% | 2% | 84* | 64*
Cc1ccc(SCc2nc(-c3ccncc3)no2)cc1 | 0% | -3% | -9% | 66* | 20*
CC(C)n1cnc2cc(NC(=O)c3ccco3)ccc21 | -1% | -7% | 1% | 75* | 28*
